Calls of active or inactive are those of the source.
Legend:
[1] = tested on: Plasmodium falciparum Sir2 (PF13_0152, Sir2A); test: pfSir2 binders on small-molecule microarrays, primary screen, biochemical, small-molecule microarray, 635 nm fluorescence (AID 1098); conditions: small-molecule microarray binding, fluorescence 635 nm; higher = more signal;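 further: score merges spot fluorescence intensity with its signal-to-noise ratio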
[2] = small-molecule microarray binders of probe aDKK1, primary screen, biochemical, biotinylated probe, 635/667 nm fluorescence (AID 1099); conditions: higher = more signal;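 further: score merges 667nm spot fluorescence with signal to noise across triplicate slides; reference of the scale not given here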
[3] = small-molecule microarray binders of probe aCHRDL2, primary screen, biochemical, biotinylated probe, 635/667 nm fluorescence (AID 1100); conditions: higher = more signal
[4] = splicing luciferase reporter signal modulators, primary screen, spliceosome inhibition project, cell-based, HEK293, splice +/- reporter (AID 1101); conditions: luminescence, 24 h, higher = more signal, called active from +8 up or from −8 down;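 further: HEK293 cells carrying a splicing-competent luciferase reporter gene; test concentration not given here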
[5] = target: Fibroblast growth factor 10 (Homo sapiens) (UniProt O15520); test: FGF10 binders on small-molecule microarrays, primary screen, biochemical, small-molecule microarray, 635 nm fluorescence (AID 1102); conditions: FGF10 binding, fluorescence 635 nm, higher = more signal
Fibroblast growth factor 10 (Homo sapiens), sequence (O15520 whole entry, looked up): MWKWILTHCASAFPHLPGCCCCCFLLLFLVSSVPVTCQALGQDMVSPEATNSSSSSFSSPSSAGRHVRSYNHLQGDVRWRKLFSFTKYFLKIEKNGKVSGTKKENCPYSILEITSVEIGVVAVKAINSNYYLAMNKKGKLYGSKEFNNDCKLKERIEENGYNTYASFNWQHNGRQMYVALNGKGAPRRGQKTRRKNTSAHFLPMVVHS

[6] = tested on: glycogen synthase kinase-3 (GSK3A per assay name; protocol says GSK3B); test: GSK3 binders on small-molecule microarrays, primary screen, biochemical, small-molecule microarray, 635 nm fluorescence, GSK3A (AID 1103); conditions: small-molecule microarray binding, fluorescence 635 nm; higher = more signal; further: the record names both GSK3A and GSK3B
[7] = target: Epidermal growth factor receptor (Homo sapiens) (UniProt P00533); test: EGFR binders on small-molecule microarrays, primary screen, biochemical, small-molecule microarray, 635 nm fluorescence (AID 1104); conditions: EGFR binding, higher = more signal;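 further: score merges 667 nm emission intensity with spot signal to noise over triplicate slides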
Epidermal growth factor receptor (Homo sapiens), sequence (P00533 whole entry, looked up): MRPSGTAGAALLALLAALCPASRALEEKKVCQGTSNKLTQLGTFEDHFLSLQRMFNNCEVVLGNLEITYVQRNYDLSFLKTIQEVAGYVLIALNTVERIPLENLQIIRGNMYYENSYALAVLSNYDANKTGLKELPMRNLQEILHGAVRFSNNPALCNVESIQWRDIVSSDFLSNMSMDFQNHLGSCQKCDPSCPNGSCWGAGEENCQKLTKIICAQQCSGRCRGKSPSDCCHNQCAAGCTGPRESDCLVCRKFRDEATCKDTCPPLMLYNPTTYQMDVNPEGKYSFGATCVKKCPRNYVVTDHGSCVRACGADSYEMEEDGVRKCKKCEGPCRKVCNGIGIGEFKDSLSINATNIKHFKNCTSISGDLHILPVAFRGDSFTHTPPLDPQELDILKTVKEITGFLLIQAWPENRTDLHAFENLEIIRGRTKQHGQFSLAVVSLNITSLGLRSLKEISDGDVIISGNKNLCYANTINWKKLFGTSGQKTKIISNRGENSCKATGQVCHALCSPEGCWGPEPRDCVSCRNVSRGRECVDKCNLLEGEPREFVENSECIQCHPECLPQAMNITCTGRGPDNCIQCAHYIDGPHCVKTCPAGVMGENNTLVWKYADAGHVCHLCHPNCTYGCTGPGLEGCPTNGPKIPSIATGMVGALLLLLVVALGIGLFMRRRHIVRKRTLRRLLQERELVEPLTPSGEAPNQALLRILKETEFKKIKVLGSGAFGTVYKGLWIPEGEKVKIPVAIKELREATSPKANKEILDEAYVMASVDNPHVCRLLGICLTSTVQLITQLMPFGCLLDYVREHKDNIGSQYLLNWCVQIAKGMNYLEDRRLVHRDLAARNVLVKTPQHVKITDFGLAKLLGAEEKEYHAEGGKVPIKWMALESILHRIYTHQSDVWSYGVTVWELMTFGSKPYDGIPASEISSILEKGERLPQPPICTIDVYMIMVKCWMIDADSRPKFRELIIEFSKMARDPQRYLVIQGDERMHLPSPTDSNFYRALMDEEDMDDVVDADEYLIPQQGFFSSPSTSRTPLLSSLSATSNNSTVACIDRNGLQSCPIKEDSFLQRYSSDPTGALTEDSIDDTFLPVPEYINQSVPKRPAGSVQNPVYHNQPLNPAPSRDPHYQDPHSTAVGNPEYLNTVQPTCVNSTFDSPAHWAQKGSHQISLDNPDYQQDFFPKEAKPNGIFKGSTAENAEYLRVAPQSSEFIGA

[8] = target: Follistatin-related protein 3 (Homo sapiens) (UniProt O95633); test: FSTL3 binders on small-molecule microarrays, primary screen, biochemical, small-molecule microarray, 635 nm fluorescence (AID 1105); conditions: FSTL3 binding, higher = more signal;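 further: score merges emission near 667 nm and signal to noise per printed spot across three slides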
Follistatin-related protein 3 (Homo sapiens), sequence (O95633 whole entry, looked up): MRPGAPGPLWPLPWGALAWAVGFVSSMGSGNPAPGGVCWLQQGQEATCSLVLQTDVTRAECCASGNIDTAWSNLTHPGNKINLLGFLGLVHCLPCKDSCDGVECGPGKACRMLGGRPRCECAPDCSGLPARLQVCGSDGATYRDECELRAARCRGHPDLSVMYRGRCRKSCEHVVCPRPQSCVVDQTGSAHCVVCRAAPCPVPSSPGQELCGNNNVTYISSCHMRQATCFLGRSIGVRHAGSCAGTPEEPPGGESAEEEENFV

[9] = target: Dickkopf-related protein 1 (Homo sapiens) (UniProt O94907); test: DKK1 binders on small-molecule microarrays, primary screen, biochemical, small-molecule microarray, 635 nm fluorescence scan (AID 1106); conditions: DKK1 binding, higher = more signal;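 further: score merges emission near 667 nm with signal to noise over three replicate slides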
Dickkopf-related protein 1 (Homo sapiens), sequence (O94907 whole entry, looked up): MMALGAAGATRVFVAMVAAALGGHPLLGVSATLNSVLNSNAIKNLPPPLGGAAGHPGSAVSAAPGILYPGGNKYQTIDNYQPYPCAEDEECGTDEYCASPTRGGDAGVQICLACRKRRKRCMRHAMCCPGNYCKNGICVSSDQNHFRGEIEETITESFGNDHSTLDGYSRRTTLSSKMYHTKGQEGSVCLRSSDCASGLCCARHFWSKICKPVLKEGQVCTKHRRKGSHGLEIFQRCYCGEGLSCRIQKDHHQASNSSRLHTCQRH

[10] = tested on: Inhibin beta A chain (activin A); test: INHBA (activin A) binders on microarrays, primary screen, biochemical, small-molecule microarray, 635 nm fluorescence scan (AID 1107); conditions: small-molecule microarray binding, higher = more signal;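 further: mouse activin A protein probed at 4.33 µg/mL on printed slides; score merges bound-protein fluorescence near 667 nm with spot signal-to-noise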

SMILES | composite z-score [1] | composite z-score [2] | composite z-score [3] | z-score [4] | composite z-score [5] | composite z-score [6] | composite z-score [7] | composite z-score [8] | composite z-score [9] | composite z-score [10]
CCOC(=O)C1=C[C@@H](C(C)(C)C)N(S(=O)(=O)c2ccc(C)cc2)[C@H]1c1ccc(F)cc1 | 0.592 | 0.75 | 0.4 | -0.711 (inactive) | 0.81 | 1.29 | 0.395 | 1.23 | 0.402 | 0.556
CC1(C)[C@@H]2CC(C(O)C3C=CC4C(=O)N(c5ccccc5)C(=O)C4N3Nc3ccc([N+](=O)[O-])cc3)=C[C@H]1C2 (stereo not given in full) | 0.966 | 0.217 | 0.648 | -0.547 (inactive) | 1.11 | 1.34 | 0.604 | 1.38 | -0.104 | 0.482
O=C1c2ccccc2[C@](Cc2ccccc2I)(C(=O)NCCN2CCOCC2)[C@H](c2ccc(CO)cc2)N1Cc1ccccc1Cl | 1.42 | 0.964 | 0.732 | -0.0587 (inactive) | 1.15 | 1.28 | 0.629 | 1.25 | 0.419 | 0.605
CC(C)(C)OC(=O)CC[C@]1(C(=O)N2CCOCC2)N=C(c2ccc(OCCCO)cc2)O[C@H]1c1ccccc1N=[N+]=[N-] | 1.5 | 0.653 | 0.854 | -0.921 (inactive) | 1.18 | 1.2 | -0.0405 | 0.0265 | 0.283 | 0.936
C=C(C(=O)CC[C@@H](OC(=O)c1cccnc1)c1ccccc1OCCO)C(C)C | 0.0757 | -0.181 | 0.0623 | 1.34 (inactive) | 0.969 | 0.342 | 0.029 | 0.401 | 0.063 | 1.34
C=C[C@H](CO[Si](CC)(CC)CC)N(Cc1ccc(OC(C)=O)c(OC)c1)S(=O)(=O)c1ccc(Br)cc1 | 0.609 | 0.964 | 0.471 | -0.0534 (inactive) | 0.365 | 0.443 | 0.275 | 0.465 | 0.0558 | 1.1
COC(=O)C(CC#Cc1ccc2c(c1)[C@]1(C(=O)N2)[C@H](c2ccc(OCCO)cc2)N2[C@H](c3ccccc3)[C@H](c3ccccc3)OC(=O)[C@H]2[C@@H]1C(=O)Nc1nc2ccccc2s1)C(=O)OC | 0.842 | -0.348 | 0.0051 | -0.0218 (inactive) | 1.03 | 1.28 | 0.313 | 1.09 | 0.42 | 0.0864
O=C(NCCO)C1=C[C@H](Oc2ccccc2I)[C@@H](O)[C@H](N(Cc2ccco2)C(=O)Cc2ccccc2)C1 | -0.012 | -0.223 | -0.453 | -0.0906 (inactive) | 0.556 | 0.349 | 0.508 | 0.468 | 0.431 | 0.497
CC(C)N1C(=O)C[C@@](C(=O)NCC(F)(F)F)(c2ccc([N+](=O)[O-])cc2)[C@H]1c1ccc(CO)cc1 | 1.42 | -0.186 | 0.52 | -0.259 (inactive) | -0.244 | 0.0211 | -0.399 | -0.241 | -0.272 | 0.5
COC(=O)[C@@]1(Cc2ccc(OC)cc2)[C@H]2c3cc(C(=O)N(C)C)n(C)c3C[C@H]2CN1C(=O)c1ccccc1 | 0.843 | 0.928 | 1.28 | -1.96 (inactive) | 0.924 | 0.789 | 0.534 | 1.33 | -0.105 | 0.511
C=CCC(OC(C)=O)[C@@H]1[C@@H](N(Cc2ccc(-c3ccccc3)cc2)C(=O)c2ccc(-c3ccccc3)cc2)c2cc(OCCCO)ccc2N1C(=O)Cc1ccc2ccccc2c1 (stereo not given in full) | -0.316 | -0.108 | 0.336 | -0.412 (inactive) | -0.133 | -0.0682 | 0.0825 | 0.394 | 0.0989 | 1.11
CCC[C@@H]1C[C@@]1(CCC)[C@@H](NC(=O)c1ccccc1)c1cccc(Cl)c1 | -0.12 | 2 | 0.958 | 0.444 (inactive) | 0.905 | 1.09 | 0.446 | 0.644 | -0.202 | 1.08
Cc1ccc([C@@H]2C[C@@H](Sc3ccccc3)[C@H](C(=O)O)CN2S(=O)(=O)c2ccc(C)cc2)cc1 | 1.31 | 0.055 | 0.874 | -0.521 (inactive) | 1.37 | 1.34 | 0.271 | 0.968 | -0.0594 | 0.289
Cc1ccc(S[C@]2(C(=O)O)CC(=O)N(C(C)C)[C@@H]2c2ccc(CO)cc2I)cc1 | 1.33 | 0.831 | 1.18 | -2.55 (inactive) | 0.0877 | 0.511 | -0.645 | 0.315 | -0.27 | 1.33
O=C1C[C@@](C(=O)NCCN2CCOCC2)(c2ccc([N+](=O)[O-])cc2)[C@@H](c2ccc(CO)cc2I)N1CC12CC3CC(CC(C3)C1)C2 | 1.29 | -0.174 | 0.283 | -3.38 (inactive) | 1.33 | 1.3 | 0.545 | 1.03 | 0.324 | -0.0038
COc1cc(NN2C(C(O)c3ccco3)C=CC3C(=O)N(c4ccccc4)C(=O)C32)cc(OC)c1OC (stereo not given) | 1.69 | 0.157 | 0.485 | 0.523 (inactive) | -0.0151 | -0.0659 | -0.395 | 0.373 | -0.21 | 0.914
O=C1[C@@]23C=C(Br)[C@H](C[C@@H]2CCOC3)[C@@]12CO2 | 0.204 | -0.327 | -0.478 | 0.149 (inactive) | 0.254 | 0.329 | 0.442 | 0.473 | 0.485 | 0.684
CCOC(=O)[C@H]1C/C=C/C[C@H](C(=O)OCC)C(=O)O[C@H]2[C@@H](OC)O[C@H](CO)[C@@H](OC(=O)c3c(OC)cccc3OC)[C@@H]2OC1=O | 0.615 | -0.0451 | 0.152 | 0.837 (inactive) | 0.803 | 0.62 | -0.13 | 1.16 | 0.764 | 0.837
CC1CC/C=C\[C@H]2OC34C=CCN(C(C)(C)C)C(=O)[C@H]3N(C(C)CO)C(=O)[C@@H]4C2C(=O)O1 (stereo not given in full) | -1.24 | -0.366 | -0.266 | 1.11 (inactive) | -0.443 | -0.948 | -0.698 | -0.268 | -0.007 | 1.28
C=CC[C@]1(C(=O)NCc2ccccc2)N=C(c2ccc(OCCCO)cc2)O[C@H]1c1ccccc1N=[N+]=[N-] | 1.33 | -0.0281 | 1.11 | -0.457 (inactive) | 0.819 | 0.849 | 0.174 | 0.637 | -0.284 | 1.29
CC(=O)NCCCC[C@@H]1NC(=O)[C@H]2C[C@@H](C(=O)NCCCCCCNC(=O)CS)[C@@H](c3ccc(O)cc3)N2C1=O | 0.629 | -0.0749 | 0.986 | -0.401 (inactive) | 0.0258 | 0.0703 | -0.728 | -0.961 | -0.788 | -1.11
CC(C)NC(=O)[C@@]1(c2ccc([N+](=O)[O-])cc2)CC(=O)N(C2CCCCC2)[C@@H]1c1ccc(CO)cc1I | 1.04 | 0.719 | 0.902 | 0.61 (inactive) | -0.0505 | 0.406 | -0.527 | -0.573 | -0.566 | -0.524

From PubChem BioAssay
